Experimental data: PubChem BioAssay (NCATS)
Results filed as inconclusive are left out. Entries that show only a call come without a potency. Calls of active or inactive are those of the source. Calls follow the shape of the dose curve; as a rule, active = well fitted inhibition curve with a large enough effect; inconclusive = small, poorly fitted or top-dose-only effect; inactive = flat fitted curve, though single readings scatter.

What follows are compounds tested on CRL-7250 (assay: qHTS assay to identify novel small-molecules to repurpose for Merkel cell carcinoma treatment (AID 1296009; also: nearly all actives have a fitted effect of over 60% in size)). Conditions: MCC and control cell lines, CellTiter-Glo viability, 72 h; series mostly up to 92 µM.
Outline: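 Luminescence from CellTiter-Glo, read 10 min after addition at room temperature, reported viability following a 72 hr, 37 degree celsius treatment with NPC or MIPE compounds in titration; values normalized to plate controls.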

Compound	Potency	outcome
CC(C)(C)NCC(O)COc1cccc2c1CCCC2=O (configuration not stated)	inactive	–
O=c1[nH]ccc2nc(-c3ccc(CN4CCC(c5nc(-c6ccccn6)n[nH]5)CC4)cc3)c(-c3ccccc3)cc12	inactive	–
C#Cc1cnc2[nH]c(=O)n(C(CC)CC)c2n1	inactive	–
CC1(C)OC[C@H](NC(=O)Nc2ccc(Br)cc2Br)[C@H](c2ccccc2)O1	inactive	–
COC(=O)[C@H](O)[C@H]1C(C)(C)[C@H](OC(C)=O)[C@@]2(O)C(=O)[C@]1(C)C1CC[C@]3(C)C(CC(=O)O[C@H]3c3ccoc3)[C@]13O[C@@H]32 (some centres not stated)	inactive	–
CO[C@H]1O[C@@H]2O[C@@]3(C)CCC4[C@H](C)CCC([C@H]1C)[C@]42OO3 (some centres not stated)	inactive	–
CC(C)C(C(=O)N(C)C(C)C(N)=O)N(C)C(=O)C1CCCN1C(=O)/C=C/C=C/C(O)C(C)O (configuration not stated)	inactive	–
Cn1c(=O)c2nc(/C=C/c3cccc(Cl)c3)n(C)c2n(C)c1=O	inactive	–
COc1cc(Nc2nc3c(s2)CCCC3c2ccccc2)ccc1-n1cnc(C)c1 (configuration not stated)	–	inactive [at 9.27 µM]
O=C(/C=C/c1ccccc1)OCC1=CC[C@@H]2C(C(=O)O)=CO[C@@H](O[C@@H]3O[C@H](CO)[C@@H](O)[C@H](O)[C@H]3O)[C@H]12	inactive	–
COc1ccc(/C=C/C(N)=O)cc1OC	inactive	–
CCOC(=O)[C@H](CCc1ccccc1)N[C@@H](C)C(=O)N1C2CCCCC2C[C@H]1C(=O)O (some centres not stated)	inactive	–
COc1cc(CC(COC2OC(CO)C(O)C(O)C2O)c2cc(/C=C/CO)cc(OC)c2O)ccc1O (configuration not stated)	inactive	–
CCOc1ccc(C(Nc2ccccn2)c2ccc3ccc(C)nc3c2O)cc1C (configuration not stated)	inactive	–
CC(=O)OCC1=C[C@H](O)[C@@H]2C(C(=O)O)=CO[C@@H](O[C@@H]3O[C@H](CO)[C@@H](O)[C@H](O)[C@H]3O)[C@H]12	inactive	–
COc1ccc(C2Oc3c(OC)cc(CCCO)cc3C2COC2OC(CO)C(O)C(O)C2O)cc1OC (configuration not stated)	inactive	–
C=C1CCC2C(C)(C(=O)OC)CCCC2(C)C1CCC(C)CC(=O)O (configuration not stated)	inactive	–
C=CC1(C)CC(OC(=O)/C(C)=C\COC(C)=O)C(C(=C)C(=O)O)C(O)C1C(=C)CO (configuration not stated)	inactive	–
Cc1occc(=O)c1O[C@@H]1O[C@H](CO[C@@H]2OC[C@](O)(CO)[C@H]2O)[C@@H](O)[C@H](O)[C@H]1O	inactive	–
COc1c2c(c(C)c3c1C(=O)OC3)O[C@@]1(C)CC(O)C(C(C)(C)O)[C@](C)(CCC(=O)O)[C@H]1C2 (some centres not stated)	inactive	–
CC1CC(=O)C2=C(O1)OC1(C)CCC3C(C)(C)C4OC4C(=O)C3(C)C1C2 (configuration not stated)	inactive	–
CCC/C=C/C=C/C1CC(O)C2(O)C(=O)OCC12 (configuration not stated)	inactive	–
O=C(Nc1ccccc1-c1cn2c(CN3CCNCC3)csc2n1)c1ccc2ccccc2n1	inactive	–
Cc1cc(-c2ncc(-c3cccnc3)cc2/C=C/c2ccccc2)cnc1-c1cccnc1	inactive	–
C=C(C(=O)OC)C1C(O)CC2(C)C(=O)CCC(O)(CO)C2C1O (configuration not stated)	inactive	–
CC(=O)C1CCC(=O)N1Cc1ccccc1 (configuration not stated)	inactive	–
OC[C@H]1O[C@@H](OCc2ccccc2)[C@H](O[C@@H]2OC[C@@H](O)[C@H](O)[C@H]2O)[C@@H](O)[C@@H]1O	inactive	–
